# Assay outcomes deposited in PubChem by National Center for Advancing Translational Sciences (NCATS).
# G9a inh: inhibitors of human histone lysine methyltransferase G9a | Potency, µM (titrated, usually from 102 µM), inactives show at the top dose activity, negative = inhibition, usual class: inhibitors | Q96KQ7 | hit rate 8.8% among 350,000 | G9a H3K9 monomethylation, AlphaScreen, 2 h | AID 504332; note: % is set by controls: 0 for no effect and ±100 for the full control effect; nearly all actives have a fitted effect of over 75% in size
# Target sequence (Q96KQ7 913-1193 limits assumed): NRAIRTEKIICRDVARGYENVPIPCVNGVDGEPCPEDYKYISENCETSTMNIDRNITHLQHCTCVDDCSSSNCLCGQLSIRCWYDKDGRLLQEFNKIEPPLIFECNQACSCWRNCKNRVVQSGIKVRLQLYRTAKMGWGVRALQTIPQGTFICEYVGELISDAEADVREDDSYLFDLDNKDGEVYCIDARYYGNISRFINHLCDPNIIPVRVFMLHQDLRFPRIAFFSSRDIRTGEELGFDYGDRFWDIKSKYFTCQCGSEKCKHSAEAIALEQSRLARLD
#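 Quantitative HTS format: methyltransferase activity on a biotin-tagged H3K9 peptide is measured by AlphaScreen, using a rabbit anti-monomethyl-H3K9 antibody with streptavidin donor and anti-IgG acceptor beads. Final levels are 20 nM enzyme, 500 nM peptide, 20 uM SAM; 2 h RT.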
# PLK1 PBD block: blocks phosphopeptide binding to human PLK1 polo-box domain; hit rate 2.8% among 360,000; Potency, µM, without a hit: max response, negative = inhibition, usual class: inhibitors; P53350; Plk1 PBD binding of FITC phosphopeptide, fluorescence polarization; note: series mostly up to about 57 µM; % is set by controls: 0 for no effect and ±100 for the full control effect; nearly all actives have a fitted effect of over 65% in size
# BAZ2B inh: inhibitors of human BAZ2B bromodomain; AlphaScreen BAZ2B-H3K14Ac peptide displacement; Potency, µM (doses to about 114 µM), inactives show at the top dose activity change, negative = inhibition, actives largely listed as inhibitors; hit rate 4.4% among 360,000; AID 504333; note: % is set by controls: 0 for no effect and ±100 for the full control effect; nearly all actives have a fitted effect of over 60% in size
#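 AlphaScreen displacement: compounds (up to 110uM) incubated 30 min at room temperature with a preformed 50 nM BAZ2B/50 nM biotinylated H3K14Ac peptide complex in PBS pH 7.4 with Tween-20. Donor and acceptor beads at 10 ug/mL final added, 20 min light-protected before reading.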
# Sfp PPTase inh: Sfp phosphopantetheinyl transferase inhibition. Q9F4F7. Biochemical Sfp PPTase activity, qHTS. Potency, µM, for inactives: largest response in the series, negative = inhibition, most hits filed as inhibitors. hit rate 3.5% among 310,000. AID 1490;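 note: the enzyme is Sfp with the accession as filed and its product quenches rhodamine fluorescence; 0% = enzyme reaction without inhibitor and -100% = no enzyme wells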
#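 Compounds were incubated with enzyme (final 15 nM) for 15 min at room temperature before substrate addition started the reaction. Fluorescence at 525 nm excitation, 598 nm emission was recorded immediately and after 30 minutes.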
# HP1b binding inh: blocks HP1-beta chromodomain binding to methylated histone tails; AlphaScreen HP1-beta / biotin-H3K9me3 peptide binding; Potency, µM (titrated, usually from 114 µM), without a hit: top-dose activity change, negative = inhibition, actives largely listed as inhibitors; hit rate 0.56% among 390,000; AID 540317; note: nearly all actives have a fitted effect of over 70% in size
# Target sequence (P83916 whole entry, looked up): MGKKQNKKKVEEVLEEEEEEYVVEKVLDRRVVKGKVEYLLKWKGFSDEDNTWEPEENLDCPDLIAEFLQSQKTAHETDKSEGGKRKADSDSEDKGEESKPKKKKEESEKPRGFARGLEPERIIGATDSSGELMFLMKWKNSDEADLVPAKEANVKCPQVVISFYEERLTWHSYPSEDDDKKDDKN
#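 HP1-beta protein (50 nM final) preincubated 30 min at room temperature with biotinylated H3(1-18)K9me3 peptide (50 nM) in PBS pH 7.4, 0.01% Tween-20, then compound added for 30 min. AlphaScreen streptavidin donor/nickel chelate acceptor beads (10 ug/mL final), 30 min dark, luminescence read.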
# JMJD2A Tudor: blocks the human JMJD2A Tudor domain; O75164; AlphaScreen JMJD2A-Tudor / H3K4me3 peptide binding; Potency, µM (titrated, usually from 114 µM), for the others: at the top dose activity change, negative = inhibition, hits mostly inhibitors; hit rate 4.4% among 390,000; AID 504339; note: % is set by controls: 0 for no effect and ±100 for the full control effect; nearly all actives have a fitted effect of over 50% in size
# * = called active by the depositor; ? = inconclusive; nt = no result given; [ ] = remark or other dose. Rows were chosen to be rich in hits. Some 12% of all compounds tested hit in one or more screens of this group. Calls come from the whole dose curve; as a rule, active = well fitted curve in the direction sought with a large enough effect; inconclusive = small, poorly fitted or top-dose-only effect, or another doubt; inactive = no such curve, though single readings can be large; an effect the other way counts as inactive or inconclusive. Potency is the fitted concentration of half-maximal effect.
SMILES,G9a inh,PLK1 PBD block,BAZ2B inh,Sfp PPTase inh,HP1b binding inh,JMJD2A Tudor
COc1cc2c(cc1OC)C(c1ccc(-c3ccccc3Cl)o1)=NCC2,7.1µM*,-13%,28µM*,-18%,?,?
CC[n+]1c(C)sc2sc3ccccc3c21,1µM*,nt,25µM*,2.8µM*,nt,nt
Cc1nn(C)c2c1c(C(F)(F)F)cc(=O)n2CC(=O)NC(C)(C)C,-2%[59 µM],nt,-4%,nt,1%,3%
COCCn1c(=O)c(-c2ccc(Cl)cc2)nc2cnc(N3CCOCC3)nc21,8%[0.501 µM],nt,nt,15%,nt,nt
Oc1c(CN2CCN(c3ccccc3)CC2)cc(Br)c2cccnc12,-9%[59 µM],-3%,?,13%,40%,-36%
Cc1ccc(S(=O)(=O)N2CCC(=O)c3ccccc32)cc1,nt,-6%,nt,nt,nt,nt
O=C(Nc1nc(-c2ccccn2)cs1)c1ccc(F)c(S(=O)(=O)N2CCOCC2)c1,7.1µM*,12µM*,28µM*,nt,?,50µM*
CC(=O)n1c(=O)c2ccccc2c(=O)n1-c1ccccc1,-45%,13µM*,1%,25%,30%,4%
COc1cc(/C=N/Nc2ccc(Cl)c(C(=O)O)c2)ccc1OC(=O)c1ccc(F)cc1,?,?,?,-15%,7%,?
O=[N+]([O-])c1ccc(Cl)cc1Sc1nc2ccccc2o1,?,-20%,14µM*,-5%,13µM*,45µM*
CCOc1ccc(NCc2cccn2-c2nnc(N3CCC(C(=O)NCCCN4CCCCC4C)CC3)s2)cc1 (stereo not given),50µM*,3%,?,10%,-15%[57 µM],40µM*
N#Cc1cccc(NC(=O)N2CC[C@@]3(CCCN(C(=O)c4csnn4)C3)C2)c1,8%[12.7 µM],nt,nt,-2%,nt,nt
COc1cc(/C=N/N2CCN(c3ccc(Cl)cc3)CC2)cc(OC)c1OC(C)=O,nt,-4%,0%,3%,9%,-6%
Cn1cnc([N+](=O)[O-])c1S(=O)(=O)Oc1cccc2ccccc12,nt,8.4µM*,nt,nt,-4%,-34%
Cc1ccc(C2=NN(C(=O)CCCC(=O)O)C(c3ccco3)C2)cc1 (stereo not given),-10%,-3%,-12%,45µM*,12%,-7%
Cn1ccnc1C(O)c1ccco1 (stereo not given),?,-6%,4%,?,-7%,56µM*
CC1CC(C)CN(C(=O)CCCn2c(=S)[nH]c3ccccc3c2=O)C1 (stereo not given),-10%[59 µM],-20%,4%,-11%,10%,-17%
Cc1cc(O)c2c(C)c(CC(=O)N3CCCCC3)c(=O)oc2c1,?,nt,-2%,nt,35%,1%
CCCCNC(=O)CCCCn1c(=S)[nH]c2c([nH]c3ccc(OC)cc32)c1=O,-8%,27µM*,-5%,6%,24%,?
CCNC(=O)C1(C)CCN(C(=O)c2ccc(C#N)cc2)C1 (stereo not given),nt,-4%,nt,nt,nt,nt
Cc1ccc(NC(=O)Cn2nnc(C(=O)NCc3ccc4c(c3)OCO4)c2N)cc1,36%[59 µM],-4%,-3%,-8%,33%,-11%
Oc1ccc(-c2n[nH]c(=S)n2-c2ccc3c(c2)OCCO3)cc1,0.71µM*,?,?,79µM*,-16%,?
COc1ccc(C2C(C#N)=C(N)OC(C(C)(C)C)=C2C#N)cc1OC (stereo not given),20%,-15%,-2%,6%,33%,-4%
O=C(/C=C/c1ccco1)Nc1nnc(-c2ccco2)s1,10%,-14%,2%,6%,29%,-14%
Cn1c(=O)c2ncn(CC(=O)NC3CCCCCC3)c2n(C)c1=O,14µM*,-3%,-4%,10%,14%,3%
SMILES,G9a inh,PLK1 PBD block,BAZ2B inh,Sfp PPTase inh,HP1b binding inh,JMJD2A Tudor
O=C(CCc1ccccc1)NNC(=O)c1ccccc1Br,28µM*,-7%,-4%,21%,20%,-24%
Cc1cc(NC(=O)CN2C(=O)c3cccnc3Sc3ccccc32)ccc1Br,25%[59 µM],nt,-6%,nt,11%,-6%
CC(C)c1ccc(OCCCN2CCCC2)cc1,-10%,2%,56µM*,-12%,-26%,56µM*
C=CCN1C(=O)CN=C1Nc1cccc(C)c1,35µM*,-14%,?,-14%,51%,-36%
O=C(CN(Cc1ccco1)C(=O)c1cc(=O)[nH]c2ccccc12)Nc1ccccc1Br,13%[59 µM],-8%,0%,12%,17%,-10%
CCCCn1c(SCC(=O)N(C)C2CCS(=O)(=O)C2)nc2cc(S(N)(=O)=O)ccc21 (stereo not given),41%[12.7 µM],-3%,-24%,3%,41%,-5%
CC(=O)N1c2ccc(S(=O)(=O)NC(CC(=O)O)c3ccc(Br)cc3)cc2CC1C (stereo not given),7%,27µM*,-15%[57.1 µM],3%,18%,?
Cc1cc(OCCOCCNCc2ccccc2)ccc1C(C)C,10µM*,3%,?,79µM*,?,20µM*
CCc1ccc2oc(-c3ccc(OC)cc3)cc(=Nc3cccc(C(=O)O)c3)c2c1,?,27µM*,-38%,?,-23%,14µM*
CCCN1CCc2c(sc(NC(=S)NC(=O)c3ccccc3)c2C#N)C1,10µM*,7.5µM*,?,50µM*,?,?
Oc1[nH]c2ccccc2c1N=NC(=S)N1CCOCC1,32µM*,?,22µM*,-28%,-19%,7.1µM*
O=C(O)c1cccc(Nc2ncnc3sccc23)c1,40µM*,-15%,-14%,-16%,33%,-6%
Nc1nc2c(c(=O)[nH]1)C(c1cccc3ccccc13)C1=C(N2)c2ccccc2C1=O (stereo not given),35µM*,?,-10%,56µM*,-34%,?
COc1ccc(NC(=O)CC(C(=O)O)C(C)c2ccccc2)cc1 (stereo not given),16%[59 µM],-17%,-3%,15%,37%,-5%
COCCn1c(C)c(C)c(S(=O)(=O)c2ccccc2)c1N,35µM*,-19%,?,-17%,50%,-15%
CCN(c1ccccc1)S(=O)(=O)c1ccc(C(=O)Nc2nnc(-c3ccco3)o2)cc1,50µM*,?,nt,28%,34%,-21%
COc1ccc(CNC(=O)c2cnn(-c3ccccc3)c2-n2cccc2)cc1OC,22%[59 µM],nt,-17%,nt,51%,-20%
COc1ccccc1NC(=O)COC(=O)c1ccc2c(c1)OCCO2,0%[12.7 µM],-9%,-3%,nt,17%,-15%
CCOC(=O)CC(=O)Nc1ccc(C)cc1,-42%,-10%,-20%,8%,22%,-12%
COc1ccc(N2Cc3cccc(C(=O)Nc4cccc(F)c4)c3C2=O)cc1,-31%[59 µM],nt,nt,nt,-26%,20µM*
Cc1ccnc(NC(=O)CS(=O)(=O)c2ccccc2)c1,-2%,-5%,3%,9%,37%,-1%
